Measurements published in ChEMBL document CHEMBL3988442, “University of Dundee, Small-Polar-MMV Screening Library” (2021).
For part of these data: Potency and affinity values are given separately.

How the values were obtained:
[1] = target: T1, Methionyl-tRNA synthetase, putative (Leishmania donovani (strain BPK282A1)) (UniProt E9BF75); test: Leishmania donovani Methionine tRNA synthetase (LdMetRS):v7. Dose response assay; format: functional; design: conc 80 nM, time 150 minutes
T1 sequence (whole entry): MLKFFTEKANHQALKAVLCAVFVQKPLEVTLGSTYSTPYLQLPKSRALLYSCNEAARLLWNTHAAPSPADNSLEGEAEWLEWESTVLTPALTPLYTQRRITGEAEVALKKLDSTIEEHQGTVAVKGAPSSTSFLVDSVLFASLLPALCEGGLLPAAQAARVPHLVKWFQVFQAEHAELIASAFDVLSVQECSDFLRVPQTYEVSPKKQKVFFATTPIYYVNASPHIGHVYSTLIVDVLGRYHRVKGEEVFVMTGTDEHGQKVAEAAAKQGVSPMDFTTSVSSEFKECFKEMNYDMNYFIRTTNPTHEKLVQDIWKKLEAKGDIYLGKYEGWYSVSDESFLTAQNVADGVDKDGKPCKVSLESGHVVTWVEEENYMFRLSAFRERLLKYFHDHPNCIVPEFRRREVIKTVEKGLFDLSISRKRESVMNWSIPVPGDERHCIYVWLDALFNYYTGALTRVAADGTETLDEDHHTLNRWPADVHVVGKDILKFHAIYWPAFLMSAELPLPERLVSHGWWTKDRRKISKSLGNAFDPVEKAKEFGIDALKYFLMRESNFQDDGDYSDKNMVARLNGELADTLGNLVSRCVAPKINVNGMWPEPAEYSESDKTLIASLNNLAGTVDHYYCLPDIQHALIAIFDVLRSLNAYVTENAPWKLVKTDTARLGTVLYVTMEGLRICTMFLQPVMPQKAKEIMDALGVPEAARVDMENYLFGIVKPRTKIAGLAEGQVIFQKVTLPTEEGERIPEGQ

[2] = target: AMP-activated protein kinase, AMPK (Homo sapiens) (UniProt P54646+O43741+P54619+Q9UGJ0+Q9Y478+Q13131+Q9UGI9); test: AMP-dependent Kinase enzyme assay. An in vitro enzyme assay that detects ADP turnover that is directly proportional to AMPK activity. This uses naive AMPK that is activated during the assay with MK-8722; format: functional; design: scale not given: direction of the effect not stated beside the values; settings: 30 µM
[3] = target: Protein translocase subunit SecA (Escherichia coli (strain K12)) (UniProt P10408); test: Assay to Identify E. coli SecA ATPase Inhibitors; format: functional; design: scale not given: direction of the effect not stated beside the values; settings: 30 µM
Sequence of Protein translocase subunit SecA (Escherichia coli (strain K12)) (P10408 whole entry): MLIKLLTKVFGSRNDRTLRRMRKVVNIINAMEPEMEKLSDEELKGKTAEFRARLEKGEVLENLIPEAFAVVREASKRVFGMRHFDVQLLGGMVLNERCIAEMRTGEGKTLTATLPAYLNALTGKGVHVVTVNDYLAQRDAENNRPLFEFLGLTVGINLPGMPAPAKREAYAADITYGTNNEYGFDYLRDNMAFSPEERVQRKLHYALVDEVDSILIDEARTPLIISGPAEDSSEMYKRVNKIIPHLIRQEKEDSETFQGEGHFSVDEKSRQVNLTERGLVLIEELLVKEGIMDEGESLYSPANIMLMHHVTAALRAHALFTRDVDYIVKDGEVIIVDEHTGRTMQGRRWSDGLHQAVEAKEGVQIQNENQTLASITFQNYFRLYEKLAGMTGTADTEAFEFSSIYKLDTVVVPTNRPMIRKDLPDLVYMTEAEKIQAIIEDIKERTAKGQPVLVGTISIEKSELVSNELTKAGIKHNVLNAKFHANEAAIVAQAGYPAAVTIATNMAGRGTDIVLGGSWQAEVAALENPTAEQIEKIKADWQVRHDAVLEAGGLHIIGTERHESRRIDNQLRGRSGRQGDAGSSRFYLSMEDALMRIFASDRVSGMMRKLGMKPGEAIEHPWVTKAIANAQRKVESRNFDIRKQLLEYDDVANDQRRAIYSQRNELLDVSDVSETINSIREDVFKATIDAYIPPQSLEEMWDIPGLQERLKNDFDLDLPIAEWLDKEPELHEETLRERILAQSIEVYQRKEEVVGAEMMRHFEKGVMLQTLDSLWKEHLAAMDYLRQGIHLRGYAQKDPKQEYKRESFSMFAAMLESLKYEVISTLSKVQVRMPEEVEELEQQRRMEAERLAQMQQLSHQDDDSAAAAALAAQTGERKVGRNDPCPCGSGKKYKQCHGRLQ

[4] = target: T2, Ubiquitin-activating enzyme e1, putative (Leishmania donovani (strain BPK282A1)) (UniProt E9BSI1); test: Leishmania donovani Ubiquitin Activating Enzyme (LdE1); format: functional; design: scale not given: direction of the effect not stated beside the values; settings: 30 µM
T2 sequence (whole entry): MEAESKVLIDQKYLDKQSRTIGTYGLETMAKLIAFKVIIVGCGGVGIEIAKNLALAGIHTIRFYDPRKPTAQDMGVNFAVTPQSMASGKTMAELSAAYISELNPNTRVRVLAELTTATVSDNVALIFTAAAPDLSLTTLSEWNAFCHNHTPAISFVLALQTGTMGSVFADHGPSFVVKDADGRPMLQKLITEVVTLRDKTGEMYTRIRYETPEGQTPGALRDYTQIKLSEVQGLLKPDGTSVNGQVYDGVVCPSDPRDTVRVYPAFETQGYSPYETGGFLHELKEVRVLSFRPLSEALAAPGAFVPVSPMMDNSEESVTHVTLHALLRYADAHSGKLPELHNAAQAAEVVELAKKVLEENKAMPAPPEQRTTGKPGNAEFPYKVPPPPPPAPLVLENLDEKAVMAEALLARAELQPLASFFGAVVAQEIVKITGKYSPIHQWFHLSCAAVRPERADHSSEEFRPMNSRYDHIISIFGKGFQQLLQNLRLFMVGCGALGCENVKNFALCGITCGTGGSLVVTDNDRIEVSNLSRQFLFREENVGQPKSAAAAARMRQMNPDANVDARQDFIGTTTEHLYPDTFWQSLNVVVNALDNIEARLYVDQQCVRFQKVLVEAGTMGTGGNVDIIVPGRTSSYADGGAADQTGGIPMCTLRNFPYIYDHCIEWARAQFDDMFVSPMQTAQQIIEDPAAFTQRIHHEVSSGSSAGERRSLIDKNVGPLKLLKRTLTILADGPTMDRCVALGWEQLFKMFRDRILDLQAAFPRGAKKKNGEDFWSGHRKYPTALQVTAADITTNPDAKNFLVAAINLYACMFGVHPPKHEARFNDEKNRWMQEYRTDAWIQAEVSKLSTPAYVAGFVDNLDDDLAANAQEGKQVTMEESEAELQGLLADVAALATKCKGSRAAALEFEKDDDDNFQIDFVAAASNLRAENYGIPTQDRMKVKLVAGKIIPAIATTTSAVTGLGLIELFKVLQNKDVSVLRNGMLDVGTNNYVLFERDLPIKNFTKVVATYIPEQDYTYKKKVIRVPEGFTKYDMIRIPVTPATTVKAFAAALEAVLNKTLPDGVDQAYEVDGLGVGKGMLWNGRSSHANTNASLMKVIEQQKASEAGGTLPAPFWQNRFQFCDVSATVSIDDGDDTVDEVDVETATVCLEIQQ

[5] = target: Sialic acid-binding Ig-like lectin 9 (Homo sapiens) (UniProt Q9Y336); test: Hs-Siglec9 ALPHAscreen SOP 20170721; design: scale not given: direction of the effect not stated beside the values; settings: 10 µM
Sequence of Sialic acid-binding Ig-like lectin 9 (Homo sapiens) (Q9Y336 whole entry): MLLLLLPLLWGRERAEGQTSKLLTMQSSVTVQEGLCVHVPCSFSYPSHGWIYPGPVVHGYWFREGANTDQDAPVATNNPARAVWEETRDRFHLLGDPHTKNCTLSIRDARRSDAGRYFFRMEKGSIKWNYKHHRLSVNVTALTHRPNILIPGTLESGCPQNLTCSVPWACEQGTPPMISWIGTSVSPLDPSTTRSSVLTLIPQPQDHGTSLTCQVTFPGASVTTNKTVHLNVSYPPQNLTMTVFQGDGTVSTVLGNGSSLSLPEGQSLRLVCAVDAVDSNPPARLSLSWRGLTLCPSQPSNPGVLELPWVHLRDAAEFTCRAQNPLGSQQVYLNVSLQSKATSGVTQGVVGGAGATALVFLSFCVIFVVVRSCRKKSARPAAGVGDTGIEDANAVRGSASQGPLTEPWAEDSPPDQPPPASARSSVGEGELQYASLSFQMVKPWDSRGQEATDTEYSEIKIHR

[6] = test system: Trypanosoma cruzi; test: Trypanosoma cruzi phosphomannomutase and mannose-1-phosphate guanylyltransferase assay; format: functional; design: scale not given: direction of the effect not stated beside the values; settings: 10 µM
[7] = target: T3, Arginase-2, mitochondrial (Homo sapiens) (UniProt P78540); test: in vitro enzyme assay to detect the production of urea directly proportional to the activity of Arginase II; format: functional; design: scale not given: in the data most compounds retested in dose-response had high values; settings: 33.3 µM
T3 sequence (whole entry): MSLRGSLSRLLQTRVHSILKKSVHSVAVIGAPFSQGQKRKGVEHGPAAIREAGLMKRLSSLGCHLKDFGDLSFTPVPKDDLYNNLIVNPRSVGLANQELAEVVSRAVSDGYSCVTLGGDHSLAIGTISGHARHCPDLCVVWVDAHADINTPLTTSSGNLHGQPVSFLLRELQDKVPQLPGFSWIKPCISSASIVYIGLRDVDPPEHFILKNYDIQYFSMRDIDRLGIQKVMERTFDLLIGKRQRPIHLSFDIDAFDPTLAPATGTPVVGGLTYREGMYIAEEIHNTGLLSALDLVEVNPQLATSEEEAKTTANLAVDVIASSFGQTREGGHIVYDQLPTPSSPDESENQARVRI

[8] = target: T4, Proteasome subunit beta (Trypanosoma cruzi) (UniProt O96673); test: Trypanosoma cruzi proteasome chymotrypsin-like activity (TcProtChymo) assay.; format: functional; design: scale not given: in the data most compounds retested in dose-response had high values; settings: 9.37 µM
T4 sequence (whole entry): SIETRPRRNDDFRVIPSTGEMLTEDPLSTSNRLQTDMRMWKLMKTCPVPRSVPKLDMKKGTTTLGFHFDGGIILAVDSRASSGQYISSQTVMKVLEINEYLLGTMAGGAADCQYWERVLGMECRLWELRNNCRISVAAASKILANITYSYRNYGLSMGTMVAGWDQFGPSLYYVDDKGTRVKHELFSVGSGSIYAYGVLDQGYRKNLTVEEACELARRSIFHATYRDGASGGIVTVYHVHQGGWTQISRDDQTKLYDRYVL

[9] = species on record: Homo sapiens; test: To identify inhibition of the IFN signalling (Jak-Stat) pathway via expression of an eGFP reporter gene under the control of an IFN-stimulated response element (ISRE) containing MxA promoter.; format: functional; design: scale not given: direction of the effect not stated beside the values; settings: 30 µM
[10] = target: T5, Tyrosyl-tRNA synthetase, putative (Trypanosoma cruzi (strain CL Brener)) (UniProt Q4DSP6); test: Trypanosoma cruzi tyrosyl tRNA synthetase (TcYRS) _High Tyrosine SOP; format: functional; design: scale not given: in the data most compounds retested in dose-response had high values; settings: 30 µM
T5 sequence (whole entry): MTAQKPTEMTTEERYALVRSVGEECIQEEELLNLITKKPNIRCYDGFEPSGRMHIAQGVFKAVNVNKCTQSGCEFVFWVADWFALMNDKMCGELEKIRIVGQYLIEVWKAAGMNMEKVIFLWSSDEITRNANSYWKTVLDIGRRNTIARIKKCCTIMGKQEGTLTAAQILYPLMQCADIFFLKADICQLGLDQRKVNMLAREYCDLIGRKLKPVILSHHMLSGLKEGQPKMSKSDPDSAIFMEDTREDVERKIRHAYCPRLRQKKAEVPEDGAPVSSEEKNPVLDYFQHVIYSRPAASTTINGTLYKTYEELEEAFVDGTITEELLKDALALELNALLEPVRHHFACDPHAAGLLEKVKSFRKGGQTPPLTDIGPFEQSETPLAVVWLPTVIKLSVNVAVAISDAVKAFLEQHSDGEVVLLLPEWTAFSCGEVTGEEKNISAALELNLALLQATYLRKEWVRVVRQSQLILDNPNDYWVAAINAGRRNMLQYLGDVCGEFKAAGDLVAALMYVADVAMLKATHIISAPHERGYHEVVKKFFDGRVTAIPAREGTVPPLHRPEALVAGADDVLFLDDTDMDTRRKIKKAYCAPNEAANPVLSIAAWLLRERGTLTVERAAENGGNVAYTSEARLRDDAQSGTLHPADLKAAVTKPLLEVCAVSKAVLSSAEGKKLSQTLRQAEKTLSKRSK

[11] = target: T5, Tyrosyl-tRNA synthetase, putative (Trypanosoma cruzi (strain CL Brener)); test: Trypanosoma cruzi tyrosyl tRNA synthetase (TcYRS) SOP; format: functional; design: scale not given: direction of the effect not stated beside the values; settings: 30 µM
[12] = target: Chromo domain-containing protein 1 (Saccharomyces cerevisiae (strain ATCC 204508 / S288c) (Baker's yeast)) (UniProt P32657); test: ScCHD-1 Enzyme Inhibition Assay; format: functional; design: scale not given: in the data most compounds retested in dose-response had high values; settings: 30 µM
Sequence of Chromo domain-containing protein 1 (Saccharomyces cerevisiae (strain ATCC 204508 / S288c) (Baker's yeast)) (P32657 whole entry, the tested form may be a part): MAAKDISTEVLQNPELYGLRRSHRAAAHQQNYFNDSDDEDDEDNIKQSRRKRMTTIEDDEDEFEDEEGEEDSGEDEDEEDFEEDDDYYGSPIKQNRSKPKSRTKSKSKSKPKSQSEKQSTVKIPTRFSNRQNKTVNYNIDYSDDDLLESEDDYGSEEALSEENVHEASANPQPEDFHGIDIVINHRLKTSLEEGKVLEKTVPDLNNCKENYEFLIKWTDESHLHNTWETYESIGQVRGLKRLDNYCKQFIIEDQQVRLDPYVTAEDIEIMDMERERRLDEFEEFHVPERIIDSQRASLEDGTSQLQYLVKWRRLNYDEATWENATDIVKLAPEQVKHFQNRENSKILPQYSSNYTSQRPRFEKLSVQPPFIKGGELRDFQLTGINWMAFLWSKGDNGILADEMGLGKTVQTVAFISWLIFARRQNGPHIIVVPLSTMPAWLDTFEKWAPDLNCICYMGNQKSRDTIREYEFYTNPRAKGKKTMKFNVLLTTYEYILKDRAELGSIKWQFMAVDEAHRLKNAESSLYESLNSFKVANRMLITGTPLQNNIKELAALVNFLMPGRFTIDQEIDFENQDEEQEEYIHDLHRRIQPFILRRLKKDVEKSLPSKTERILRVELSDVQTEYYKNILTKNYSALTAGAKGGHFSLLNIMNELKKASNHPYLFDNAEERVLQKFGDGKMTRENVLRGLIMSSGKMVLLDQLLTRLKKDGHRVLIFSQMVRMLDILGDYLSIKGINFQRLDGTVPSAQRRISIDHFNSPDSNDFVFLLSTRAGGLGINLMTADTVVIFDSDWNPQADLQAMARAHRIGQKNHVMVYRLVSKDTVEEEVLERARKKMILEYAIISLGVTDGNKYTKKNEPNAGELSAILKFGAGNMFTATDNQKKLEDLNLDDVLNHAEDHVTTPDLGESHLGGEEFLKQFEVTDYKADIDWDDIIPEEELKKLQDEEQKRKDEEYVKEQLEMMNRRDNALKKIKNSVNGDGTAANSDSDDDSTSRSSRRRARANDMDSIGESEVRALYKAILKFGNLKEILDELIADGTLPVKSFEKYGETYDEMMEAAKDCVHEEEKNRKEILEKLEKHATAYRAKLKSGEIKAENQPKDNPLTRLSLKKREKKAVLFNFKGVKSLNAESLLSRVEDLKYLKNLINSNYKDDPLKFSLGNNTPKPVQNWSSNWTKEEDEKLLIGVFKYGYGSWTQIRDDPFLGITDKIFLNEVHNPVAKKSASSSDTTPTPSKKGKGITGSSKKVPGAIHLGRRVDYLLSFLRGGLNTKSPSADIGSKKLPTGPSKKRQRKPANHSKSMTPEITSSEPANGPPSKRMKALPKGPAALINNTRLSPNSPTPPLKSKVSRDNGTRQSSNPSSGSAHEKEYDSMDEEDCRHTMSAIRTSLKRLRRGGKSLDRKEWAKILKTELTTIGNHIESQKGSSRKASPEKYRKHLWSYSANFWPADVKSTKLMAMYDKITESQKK

For `c1ccc(C2CCCN(c3cncc(-n4cccn4)n3)CC2)cc1` (centres undefined), the PXC50 ([1]; BOTTOM 2.059841181, HILLSLOPE 1.067052754, MAX_EFFECT 60.46065259, TOP 100.0) was 4.15, the PXC50 ([1]; BOTTOM 3.016481369, HILLSLOPE 1.023719455, MAX_EFFECT 53.04659498, TOP 100.0) was 4.01 and the PXC50 ([1]; BOTTOM -1.1240017, HILLSLOPE 1.127395441, MAX_EFFECT 50.23923445, TOP 100.0) was 4.01. The PXC50 ([1]; MAX_EFFECT 41.25412541) was less than 4 and the PXC50 ([1]; MAX_EFFECT 41.30434783) was less than 4.

With `O=C(NCc1cnn2cccnc12)c1cccc(CC2CCNCC2)c1` the PXC50 ([1]; BOTTOM 2.141206025, HILLSLOPE 1.62116593, MAX_EFFECT 62.52189142, TOP 100.0) was 4.14, the PXC50 ([1]; BOTTOM 2.892347169, HILLSLOPE 1.976450586, MAX_EFFECT 93.87755102, TOP 100.0) was 4.43 and the PXC50 ([1]; BOTTOM 5.673984802, HILLSLOPE 1.822868055, MAX_EFFECT 90.57971014, TOP 100.0) was 4.44. The Percent Effect [2] was 2.98%.

`NC[C@H]1CC[C@H](C(NC(=O)c2cccc(F)c2)c2ccccn2)CC1` (some centres undefined) was tested, and the PXC50 ([1]; MAX_EFFECT 33.33333333) was less than 4, the PXC50 ([1]; MAX_EFFECT 43.95393474) was less than 4 and the PXC50 ([1]; MAX_EFFECT 49.10394265) was less than 4. The PXC50 ([1]; MAX_EFFECT 49.8349835) was less than 4, the PXC50 ([1]; MAX_EFFECT 55.07246377) was less than 4 and the Percent Effect [3] was 0.535%. The Percent Effect [4] was 12%, the Percent Effect [5] was -8.09% and the Percent Effect [6] was 6.51%. It also gave a Percent Effect [7] of -0.443%, a Percent Effect [8] of 9.36% and a Percent Effect [9] of 8.62%. For the same compound, the Percent Effect [10] was 31.8%, the Percent Effect [11] was 45% and the Percent Effect [12] was -26.3%.
